Compound activity from PubChem.
aSyn 5UTR act: Activators via SNCA 5'UTR binding, MLPCN | alpha-synuclein 5'UTR reporter, activators screen | activity score, % (tested at 7.5 µM), hits read low | 300,000 compounds, 7.1% hits | AID 1814, 2009; in the data active = activity score below about -60%
* marks the source's active call; other numbers are inactive results. A selection follows.

SMILES | aSyn 5UTR act
Fc1ccccc1CSc1nnc(-c2ccccc2)o1 | -152.3*
O=C(N/N=C/c1ccc([N+](=O)[O-])o1)c1cc(-c2cccc(Br)c2)nc2ccccc12 | -82.6*
Clc1ccc(-c2nnc(-c3ccco3)o2)cc1 | -203.1*
COc1ccc(/C=N/NC(=O)c2cccnc2)cc1COc1ccc(NC(C)=O)cc1 | -83.6*
CC1CCN(C(=O)c2cc(-c3ccco3)on2)CC1 | -139.9*
O=c1oc2ccccc2c(Nc2ccc3ccccc3c2)c1[N+](=O)[O-] | -94.2*
CCCC(=O)Nc1ccc(-c2csc(-c3cccnc3)n2)cc1 | -114.3*
COC(=O)c1ccc(-c2ccc(/C=N/N3C(=O)C4C5C=CC(CC5)C4C3=O)o2)cc1 (stereo not drawn) | -191.1*
O=C(CSc1ccc(-c2ccccc2)nn1)c1cccs1 | -94.3*
Cc1cccc(C(=O)Nc2ccc(C(=O)/C=C/c3ccncc3)cc2)c1 | -159.8*
CCC1CCCCN1CCCNC(=O)CC1Oc2ccccc2NC1=O (stereo not drawn) | -75.0*
O=C(CSc1ccc(F)cc1)Nc1ccc(C2SCCS2)cc1 | -155.0*
COc1ccc(-c2nc(=S)c3c([nH]2)Oc2ccc(C)cc2C3)cc1O | -75.6*
O=C(Nc1cccc(F)c1)c1c(O)c2ccccc2[nH]c1=O | -140.5*
COC(=O)c1ccc(NC(=O)c2ccc(OC(C)=O)c(OC)c2)cc1 | -148.3*
O=C(/C=C/Nc1ccccc1Br)c1ccccn1 | 114.3
COc1ccccc1NC(=O)CSc1nnc(-c2ccccn2)o1 | -65.9*
O=c1c2ccc([N+](=O)[O-])cc2ncn1CCOc1ccccc1 | -69.2*
Cn1c(SCC(=O)c2ccccc2)nnc1-c1cnccn1 | -67.0*
Cc1ccc(S(=O)(=O)c2nc(S(C)(=O)=O)sc2N2CCCCCC2)cc1 | -113.0*
COc1ccccc1NC(CC(=O)c1ccccc1)C(=O)OCC(=O)c1ccc(F)cc1 (stereo not drawn) | -235.3*
Cc1cc(C(=O)Cn2nnc3ccccc3c2=O)c(C)n1-c1ccccc1F | 54.2
O=C1CC(/C=C/c2ccc(Cl)cc2)=Nc2ccccc2N1 | -225.7*
Cc1n[nH]c(=O)n1-c1ccc(OCc2ccccc2)cc1 | -90.8*
OCc1cn(-c2ccccc2)nc1-c1ccc2c(c1)OCCO2 | -132.6*
SMILES | aSyn 5UTR act
O=C(Nc1nc2ccccc2[nH]1)c1ccccc1[N+](=O)[O-] | -118.0*
C=CCc1c(C)nc(-c2ccccc2)nc1N/N=C(\C)c1ccc(N)cc1 | -69.2*
CCC(C)C(=O)N1CCc2cc(-c3csc(N)n3)ccc21 (stereo not drawn) | -172.4*
O=C(CC(SCCO)c1ccc2c(c1)OCO2)c1ccco1 (stereo not drawn) | -98.3*
COc1ccc(N2CCN(c3nc4ccccn4c(=O)c3C=O)CC2)cc1 | -67.7*
Cc1cc(C)n(-c2nncc(-c3ccccc3)n2)n1 | -75.8*
CCCCN(CC)CCNC(=O)c1cc2c(-c3ccc(Cl)cc3)nn(C)c2s1 | 78.9
Brc1ccc(-c2nc(-c3ccccc3)no2)o1 | -141.5*
C=CCn1c(Sc2ccccc2)nc2c1c(=O)[nH]c(=O)n2C | 59.6
CC(=O)c1cccc(NC(=O)c2noc3c2CCc2ccccc2-3)c1 | -167.9*
COc1ccc(NC(=O)Nc2nnc(-c3ccncc3)s2)cc1 | -100.4*
O=C(Cc1ccccn1)c1ccc(Cl)cc1 | -164.2*
Cc1ccc(C)c(-c2csc(Nc3ncccn3)n2)c1 | -66.3*
Cc1cc(C)c(S(C)(=O)=O)c(S(=O)(=O)c2ccc(Cl)cc2)n1 | -86.9*
O=C(NCCCc1ccccc1)c1ccc(F)cc1 | -101.2*
COC(=O)c1ccc(COC(=O)CNC(=O)c2ccc(-c3ccccc3)cc2)cc1 | -87.2*
O=C(Nc1ccc(CN2CCCCC2)cc1)Nc1ccccc1Cl | -90.1*
COC(=O)c1ccc(N2C(=O)CC(SCCN)C2=O)cc1 (stereo not drawn) | -83.8*
CCOc1ccc(N=C(/C(C(=O)C(=O)N2CCOCC2)=C(\O)c2ccccc2)c2ccccc2)cc1 | -151.2*
C=CCNC(=S)N/N=C/c1ccc(-c2ccc(OC)cc2)o1 | -61.8*
NC(=Nc1ccccc1)NC(=O)c1nc(Cl)c(N)nc1N | -125.9*
COc1ccc(N(Cc2cc3ccccc3[nH]c2=O)S(=O)(=O)c2ccc(OC)cc2)cc1 | -64.1*
O=C(N/N=C/c1ccc(Cl)cc1)Nc1ccccc1 | -170.3*
Cc1cccc(NC(=S)N2N=CCC2c2ccccc2)c1 (stereo not drawn) | -125.2*
O=C(Nc1ccccc1F)n1ncc2cc(Cl)ccc21 | -73.3*
SMILES | aSyn 5UTR act
COCCCNC(=S)Nc1ccc(C)cc1[N+](=O)[O-] | -74.7*
c1ccc(-c2noc(-c3ccc4ccccc4c3)n2)cc1 | 76.6
Cc1ccc(NC(=S)Nc2ccc3cn[nH]c3c2)cc1 | -83.3*
Cc1cc(O)ccc1N/C=C(\C#N)c1nc2ccccc2o1 | -141.1*
C=CCn1c(C)csc1=Nc1ccc(C(C)=O)cc1 | -98.9*
Cc1ccc(/C=C(\C#N)c2nc3ccccc3[nH]2)s1 | -228.6*
CCNC(=S)N/N=C/c1cn(Cc2ccccc2F)c2ccccc12 | 52.0
O=C(O)CCSc1nnc(-c2ccc3c(c2)OCO3)o1 | 66.7
Cc1ccccc1C(=O)Nc1nnc(S(=O)(=O)N(C)Cc2ccco2)s1 | -71.5*
Cc1ccc(-c2csc(NC(=O)c3ccco3)n2)cc1C | -208.8*
CC(=O)c1ccc(NC(=S)NC(=O)/C=C/c2ccco2)cc1 | -100.8*
Cc1ccc(-n2c(C)nc3c(cnn3-c3ccc(C)c(C)c3)c2=O)cc1C | -100.7*
NC(=S)N/N=C/c1coc2c(ccc3ccccc32)c1=O | -74.2*
N#Cc1ccsc1NC(=O)COc1ccc(-c2nnco2)cc1 | -95.8*
COc1ccc(O)c(C(=O)c2cnn(-c3ccc(Cl)cc3)c2)c1 | -75.0*
O=C(Cc1ccccc1F)Nc1ccc(SC(F)F)cc1 | -136.9*
O=S1(=O)CCN2C=C(Br)C=C(Br)C2=N1 | -71.9*
CCOC(=O)c1sc(Nc2nc3c(OC)cccc3s2)nc1C | -164.3*
Cn1cccc1C(=O)C(=O)Nc1ccccc1C(F)(F)F | -129.7*
Cc1ccc(C(=O)N/C(=C\c2ccc(-c3ccccc3[N+](=O)[O-])o2)C(=O)NCCCN2CCOCC2)cc1 | 70.6
Cn1ccsc1=NC(=O)c1ccc(Cl)c([N+](=O)[O-])c1 | -117.1*
Cc1ccc(Nc2c([N+](=O)[O-])ccc3c2=NC2(CCCCC2)N=3)cc1 | -67.7*
Cc1ccc(N=Nc2c(O)[nH]c3ccc(F)cc23)cc1 | -136.5*
Fc1cccc(Cn2ccc(-c3ccc4c(c3)OCO4)n2)c1 | -96.6*
O=C1/C(=C/c2ccco2)CCC1C1CCCC1 (stereo not drawn) | -65.7*
SMILES | aSyn 5UTR act
Cc1ccc(C(=O)Nc2ncc(Cc3ccc(F)cc3)s2)o1 | -106.5*
C=CCSc1nc2c(cnn2-c2ccccc2)c(=O)n1N | 74.2
Oc1sc(C=Nc2ccccc2)c2ccccc12 | -254.0*
CCOc1ccc2nc(SCC)[nH]c2c1 | -118.2*
O=C(Nc1cnc2ccccc2c1)c1ccncc1 | -109.9*
Cc1cc(NC(=O)Nc2ccc3c(ccn3C)c2)sn1 | -120.8*
CCn1c(=NC(=O)c2ccco2)sc2cccc(F)c21 | -125.9*
O=C(Nc1sc2c(c1C(=O)O)CCCCC2)c1cccs1 | -80.1*
COc1ccc(NC(=O)Nc2nnc(-c3cccs3)s2)cc1 | -112.8*
COc1ccc2c(C(=O)CN3CCSCC3)c[nH]c2c1 | -62.5*
NNC(=O)c1ccc(OCC2CC(c3ccc(Cl)cc3)=NO2)cc1 (stereo not drawn) | -74.4*
c1ccc2c(c1)Nc1cc3ccccc3cc1S2 | -135.0*
Cc1cc2[nH]c3ccccc3c2c(C)n1 | -85.1*
